Measured values: publication PMC11006913
Positions count from the first letter of the chain named.

Experiments:
Experiment in all cases: PBM; 200 nM protein, PBS
Settings in all cases: dsDNA, one strand shown
[1] = target: SHOX (Homo sapiens, UniProt O15266 103-189)
[2] = target: T1, SIX6 (Homo sapiens, UniProt O95475 114-200, L167I)
T1 sequence: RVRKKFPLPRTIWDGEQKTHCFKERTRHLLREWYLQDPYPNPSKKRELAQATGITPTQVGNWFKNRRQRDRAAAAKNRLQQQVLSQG

[3] = target: T2, SIX6 (Homo sapiens, UniProt O95475 114-200, L143V)
T2 sequence: T1 sequence with L30V, I54L

[4] = target: T3, SIX6 (Homo sapiens, UniProt O95475 114-200, H141N)
T3 sequence: T1 sequence with H28N, I54L

[5] = target: T4, SIX6 (Homo sapiens, UniProt O95475 114-200, T165P)
T4 sequence: T1 sequence with T52P, I54L

[6] = target: T5, SIX6 (Homo sapiens, UniProt O95475 114-200, L167M)
T5 sequence: T1 sequence with I54M

[7] = target: T6, SIX6 (Homo sapiens, UniProt O95475 114-200, L143M)
T6 sequence: T1 sequence with L30M, I54L

[8] = target: T7, SIX6 (Homo sapiens, UniProt O95475 114-200, L143I)
T7 sequence: T1 sequence with L30I, I54L

[9] = target: T8, SIX6 (Homo sapiens, UniProt O95475 114-200, T165G)
T8 sequence: T1 sequence with T52G, I54L

[10] = target: T9, SIX6 (Homo sapiens, UniProt O95475 114-200, T139Q)
T9 sequence: T1 sequence with T26Q, I54L

[11] = target: T10, SIX6 (Homo sapiens, UniProt O95475 114-200, T165A)
T10 sequence: T1 sequence with T52A, I54L

[12] = target: SHOX (Homo sapiens, UniProt O15266 103-189, R173C)
Chain of SHOX (Homo sapiens, UniProt O15266 103-189, R173C) (O15266 103-189 R173C): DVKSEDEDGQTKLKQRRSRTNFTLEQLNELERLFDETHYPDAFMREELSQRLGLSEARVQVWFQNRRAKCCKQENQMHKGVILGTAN

[13] = target: T11, SIX6 (Homo sapiens, UniProt O95475 114-200, L167V)
T11 sequence: T1 sequence with I54V

[14] = target: T12, SIX6 (Homo sapiens, UniProt O95475 114-200)
T12 sequence: T1 sequence with I54L

[15] = target: T13, SIX6 (Homo sapiens, UniProt O95475 114-200, T165I)
T13 sequence: T1 sequence with T52I, I54L

[16] = target: CRX (Homo sapiens, UniProt O43186 26-111)
Chain of CRX (Homo sapiens, UniProt O43186 26-111) (O43186 26-111): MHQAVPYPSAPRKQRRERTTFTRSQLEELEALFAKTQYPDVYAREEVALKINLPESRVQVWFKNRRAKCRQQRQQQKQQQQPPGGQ

[17] = target: CRX (Homo sapiens, UniProt O43186 26-111, E42D)
Chain of CRX (Homo sapiens, UniProt O43186 26-111, E42D) (O43186 26-111 E42D): as the sequence (O43186 26-111) above, with E17D counted along it

[18] = target: MSX2 (Homo sapiens, UniProt P35548 130-214, R199I)
Chain of MSX2 (Homo sapiens, UniProt P35548 130-214, R199I) (P35548 130-214 R199I): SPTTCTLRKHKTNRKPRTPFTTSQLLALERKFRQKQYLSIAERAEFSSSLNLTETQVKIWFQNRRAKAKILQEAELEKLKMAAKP

[19] = target: MSX2 (Homo sapiens, UniProt P35548 130-214)
Chain of MSX2 (Homo sapiens, UniProt P35548 130-214) (P35548 130-214): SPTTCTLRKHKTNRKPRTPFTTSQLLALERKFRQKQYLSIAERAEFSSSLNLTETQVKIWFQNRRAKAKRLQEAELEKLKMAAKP

[20] = target: MSX2 (Homo sapiens, UniProt P35548 130-214, F161Y)
Chain of MSX2 (Homo sapiens, UniProt P35548 130-214, F161Y) (P35548 130-214 F161Y): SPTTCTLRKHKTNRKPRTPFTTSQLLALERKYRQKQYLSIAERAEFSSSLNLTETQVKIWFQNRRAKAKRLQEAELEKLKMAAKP

[21] = target: CRX (Homo sapiens, UniProt O43186 26-111, R41L)
Chain of CRX (Homo sapiens, UniProt O43186 26-111, R41L) (O43186 26-111 R41L): as the sequence (O43186 26-111) above, with R16L counted along it

[22] = target: HOXA7 (Homo sapiens, UniProt P31268 116-202)
Chain of HOXA7 (Homo sapiens, UniProt P31268 116-202) (P31268 116-202): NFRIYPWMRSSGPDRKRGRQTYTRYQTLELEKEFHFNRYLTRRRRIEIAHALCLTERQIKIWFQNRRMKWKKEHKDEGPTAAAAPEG

[23] = target: ALX3 (Homo sapiens, UniProt O95076 139-225, N203Q)
Chain of ALX3 (Homo sapiens, UniProt O95076 139-225, N203Q) (O95076 139-225 N203Q): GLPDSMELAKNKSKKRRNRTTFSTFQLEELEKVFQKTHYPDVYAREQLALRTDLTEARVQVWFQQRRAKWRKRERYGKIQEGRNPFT

[24] = target: HOXD13 (Homo sapiens, UniProt P35453 263-343, T313R)
Chain of HOXD13 (Homo sapiens, UniProt P35453 263-343, T313R) (P35453 263-343 T313R): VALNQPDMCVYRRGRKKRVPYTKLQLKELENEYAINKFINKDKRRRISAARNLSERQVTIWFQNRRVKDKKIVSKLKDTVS

[25] = target: HOXD13 (Homo sapiens, UniProt P35453 263-343)
Chain of HOXD13 (Homo sapiens, UniProt P35453 263-343) (P35453 263-343): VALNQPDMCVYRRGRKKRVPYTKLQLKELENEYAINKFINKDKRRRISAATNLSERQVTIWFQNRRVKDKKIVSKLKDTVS

[26] = target: ALX3 (Homo sapiens, UniProt O95076 139-225)
Chain of ALX3 (Homo sapiens, UniProt O95076 139-225) (O95076 139-225): as the sequence (O95076 139-225 N203Q) above, with Q65N counted along it

[27] = target: ALX3 (Homo sapiens, UniProt O95076 139-225, L168Q)
Chain of ALX3 (Homo sapiens, UniProt O95076 139-225, L168Q) (O95076 139-225 L168Q): as the sequence (O95076 139-225 N203Q) above, with L30Q, Q65N counted along it

[28] = target: HOXD13 (Homo sapiens, UniProt P35453 263-343, T313A)
Chain of HOXD13 (Homo sapiens, UniProt P35453 263-343, T313A) (P35453 263-343 T313A): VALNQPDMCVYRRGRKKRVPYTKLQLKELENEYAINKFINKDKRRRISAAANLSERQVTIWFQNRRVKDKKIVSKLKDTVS

[29] = target: ALX3 (Homo sapiens, UniProt O95076 139-225, L168V)
Chain of ALX3 (Homo sapiens, UniProt O95076 139-225, L168V) (O95076 139-225 L168V): as the sequence (O95076 139-225 N203Q) above, with L30V, Q65N counted along it

[30] = target: HOXA7 (Homo sapiens, UniProt P31268 116-202, W177C)
Chain of HOXA7 (Homo sapiens, UniProt P31268 116-202, W177C) (P31268 116-202 W177C): as the sequence (P31268 116-202) above, with W62C counted along it

[31] = target: ALX3 (Homo sapiens, UniProt O95076 139-225, N203S)
Chain of ALX3 (Homo sapiens, UniProt O95076 139-225, N203S) (O95076 139-225 N203S): as the sequence (O95076 139-225 N203Q) above, with Q65S counted along it

[32] = target: HOXC9 (Homo sapiens, UniProt P31274 178-260, K195R)
Chain of HOXC9 (Homo sapiens, UniProt P31274 178-260, K195R) (P31274 178-260 K195R): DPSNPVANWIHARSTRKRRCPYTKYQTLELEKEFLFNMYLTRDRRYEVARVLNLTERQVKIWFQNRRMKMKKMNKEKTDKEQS

[33] = target: HOXB6 (Homo sapiens, UniProt P17509 132-218, K202E)
Chain of HOXB6 (Homo sapiens, UniProt P17509 132-218, K202E) (P17509 132-218 K202E): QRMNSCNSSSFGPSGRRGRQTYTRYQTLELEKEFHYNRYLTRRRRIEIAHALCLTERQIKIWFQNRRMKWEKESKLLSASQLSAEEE

[34] = target: HOXC9 (Homo sapiens, UniProt P31274 178-260)
Chain of HOXC9 (Homo sapiens, UniProt P31274 178-260) (P31274 178-260): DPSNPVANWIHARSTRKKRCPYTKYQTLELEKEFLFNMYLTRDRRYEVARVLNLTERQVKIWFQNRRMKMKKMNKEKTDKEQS

[35] = target: HOXC9 (Homo sapiens, UniProt P31274 178-260, R193K)
Chain of HOXC9 (Homo sapiens, UniProt P31274 178-260, R193K) (P31274 178-260 R193K): as the sequence (P31274 178-260) above, with R16K counted along it

[36] = target: HOXC9 (Homo sapiens, UniProt P31274 178-260, R222W)
Chain of HOXC9 (Homo sapiens, UniProt P31274 178-260, R222W) (P31274 178-260 R222W): as the sequence (P31274 178-260) above, with R45W counted along it

[37] = target: HOXB6 (Homo sapiens, UniProt P17509 132-218)
Chain of HOXB6 (Homo sapiens, UniProt P17509 132-218) (P17509 132-218): as the sequence (P17509 132-218 K202E) above, with E71K counted along it

Chain of SHOX (Homo sapiens, UniProt O15266 103-189) (O15266 103-189): as the sequence (O15266 103-189 R173C) above, with C71R counted along it

With AATCGTGT the binding signal [1] was 8.39 upbm affinity estimate (log intensity, higher = more binding, comparable within an allelic series).

For GGGCCGAA, the binding signal [1] was 7.23 upbm affinity estimate (log intensity, higher = more binding, comparable within an allelic series), the binding signal [2] was 8.79 upbm affinity estimate (log intensity, higher = more binding, comparable within an allelic series) and the binding signal [3] was 8.79 upbm affinity estimate (log intensity, higher = more binding, comparable within an allelic series). For the same sequence, the binding signal [4] was 8.73 upbm affinity estimate (log intensity, higher = more binding, comparable within an allelic series), the binding signal [5] was 8.89 upbm affinity estimate (log intensity, higher = more binding, comparable within an allelic series) and the binding signal [6] was 8.8 upbm affinity estimate (log intensity, higher = more binding, comparable within an allelic series). For the same sequence, the binding signal [7] was 8.64 upbm affinity estimate (log intensity, higher = more binding, comparable within an allelic series), the binding signal [8] was 8.74 upbm affinity estimate (log intensity, higher = more binding, comparable within an allelic series) and the binding signal [9] was 8.79 upbm affinity estimate (log intensity, higher = more binding, comparable within an allelic series). The binding signal [10] was 8.8 upbm affinity estimate (log intensity, higher = more binding, comparable within an allelic series), the binding signal [11] was 8.73 upbm affinity estimate (log intensity, higher = more binding, comparable within an allelic series) and the binding signal [12] was 7.18 upbm affinity estimate (log intensity, higher = more binding, comparable within an allelic series). For the same sequence, the binding signal [13] was 8.77 upbm affinity estimate (log intensity, higher = more binding, comparable within an allelic series), the binding signal [14] was 8.68 upbm affinity estimate (log intensity, higher = more binding, comparable within an allelic series) and the binding signal [15] was 8.82 upbm affinity estimate (log intensity, higher = more binding, comparable within an allelic series).

With CCTGCCTC the binding signal [1] was 7.13 upbm affinity estimate (log intensity, higher = more binding, comparable within an allelic series), the binding signal [16] was 8.19 upbm affinity estimate (log intensity, higher = more binding, comparable within an allelic series) and the binding signal [17] was 8.2 upbm affinity estimate (log intensity, higher = more binding, comparable within an allelic series). For the same sequence, the binding signal [18] was 9.6 upbm affinity estimate (log intensity, higher = more binding, comparable within an allelic series), the binding signal [12] was 7.13 upbm affinity estimate (log intensity, higher = more binding, comparable within an allelic series) and the binding signal [19] was 9.51 upbm affinity estimate (log intensity, higher = more binding, comparable within an allelic series). For the same sequence, the binding signal [20] was 9.51 upbm affinity estimate (log intensity, higher = more binding, comparable within an allelic series) and the binding signal [21] was 8.18 upbm affinity estimate (log intensity, higher = more binding, comparable within an allelic series).

In the case of CCTCTCCG, the binding signal [1] is reported as 6.97 upbm affinity estimate (log intensity, higher = more binding, comparable within an allelic series), the binding signal [2] is reported as 8.93 upbm affinity estimate (log intensity, higher = more binding, comparable within an allelic series) and the binding signal [3] is reported as 8.82 upbm affinity estimate (log intensity, higher = more binding, comparable within an allelic series). The binding signal [22] was 8.27 upbm affinity estimate (log intensity, higher = more binding, comparable within an allelic series), the binding signal [4] was 8.83 upbm affinity estimate (log intensity, higher = more binding, comparable within an allelic series) and the binding signal [5] was 8.87 upbm affinity estimate (log intensity, higher = more binding, comparable within an allelic series). For the same sequence, the binding signal [6] was 8.89 upbm affinity estimate (log intensity, higher = more binding, comparable within an allelic series), the binding signal [7] was 8.93 upbm affinity estimate (log intensity, higher = more binding, comparable within an allelic series) and the binding signal [8] was 8.91 upbm affinity estimate (log intensity, higher = more binding, comparable within an allelic series). The binding signal [9] was 8.85 upbm affinity estimate (log intensity, higher = more binding, comparable within an allelic series), the binding signal [10] was 8.89 upbm affinity estimate (log intensity, higher = more binding, comparable within an allelic series) and the binding signal [23] was 7.63 upbm affinity estimate (log intensity, higher = more binding, comparable within an allelic series). The binding signal [24] was 9.4 upbm affinity estimate (log intensity, higher = more binding, comparable within an allelic series), the binding signal [11] was 8.98 upbm affinity estimate (log intensity, higher = more binding, comparable within an allelic series) and the binding signal [12] was 7.06 upbm affinity estimate (log intensity, higher = more binding, comparable within an allelic series). For the same sequence, the binding signal [25] was 9.42 upbm affinity estimate (log intensity, higher = more binding, comparable within an allelic series), the binding signal [13] was 8.9 upbm affinity estimate (log intensity, higher = more binding, comparable within an allelic series) and the binding signal [26] was 7.51 upbm affinity estimate (log intensity, higher = more binding, comparable within an allelic series). For the same sequence, the binding signal [14] was 8.77 upbm affinity estimate (log intensity, higher = more binding, comparable within an allelic series), the binding signal [27] was 7.69 upbm affinity estimate (log intensity, higher = more binding, comparable within an allelic series) and the binding signal [15] was 8.86 upbm affinity estimate (log intensity, higher = more binding, comparable within an allelic series). The binding signal [28] was 9.42 upbm affinity estimate (log intensity, higher = more binding, comparable within an allelic series), the binding signal [29] was 7.6 upbm affinity estimate (log intensity, higher = more binding, comparable within an allelic series) and the binding signal [30] was 8.41 upbm affinity estimate (log intensity, higher = more binding, comparable within an allelic series). For the same sequence, the binding signal [31] was 7.61 upbm affinity estimate (log intensity, higher = more binding, comparable within an allelic series).

With CCAGGGAC the binding signal [1] was 7.08 upbm affinity estimate (log intensity, higher = more binding, comparable within an allelic series), the binding signal [32] was 9.47 upbm affinity estimate (log intensity, higher = more binding, comparable within an allelic series) and the binding signal [33] was 8.97 upbm affinity estimate (log intensity, higher = more binding, comparable within an allelic series). For the same sequence, the binding signal [34] was 9.52 upbm affinity estimate (log intensity, higher = more binding, comparable within an allelic series), the binding signal [18] was 9.5 upbm affinity estimate (log intensity, higher = more binding, comparable within an allelic series) and the binding signal [12] was 7.17 upbm affinity estimate (log intensity, higher = more binding, comparable within an allelic series). For the same sequence, the binding signal [35] was 9.51 upbm affinity estimate (log intensity, higher = more binding, comparable within an allelic series), the binding signal [19] was 9.58 upbm affinity estimate (log intensity, higher = more binding, comparable within an allelic series) and the binding signal [36] was 9.62 upbm affinity estimate (log intensity, higher = more binding, comparable within an allelic series). The binding signal [20] was 9.57 upbm affinity estimate (log intensity, higher = more binding, comparable within an allelic series) and the binding signal [37] was 8.99 upbm affinity estimate (log intensity, higher = more binding, comparable within an allelic series).

ACAATCAA was tested, and the binding signal [1] was 8.45 upbm affinity estimate (log intensity, higher = more binding, comparable within an allelic series).

CCAGATAA was tested, and the binding signal [1] was 8.47 upbm affinity estimate (log intensity, higher = more binding, comparable within an allelic series).
